The nature of experiment [1]: binders of probe aFSTL3 on microarray, primary screen, stem cell growth factor project, biochemical, small-molecule microarray, fluorescence 635/667 (AID 1064).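 Also: measures binding of the biotinylated anti-FSTL3 antibody to printed compounds.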 Conditions: higher = more signal.
Experiment [2] in a line: binders from COS7 lysate, DM2A8 probe, primary screen, torsin A project, cell lysate, small-molecule microarray, fluorescence 635/667 (AID 1065). As to conditions: higher = more signal, COS7 lysate expressing mutant human TOR1A.
A short description of experiment [3]: binders of probe aFGF2 on microarray, primary screen, stem cell growth factor project, biochemical, small-molecule microarray, fluorescence 635/667 (AID 1067).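 Also: measures binding of biotinylated aFGF2 protein to printed compounds on slides; z-score merges feature fluorescence and signal-to-noise across triplicate slides.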 As to conditions: higher = more signal.
Experiment [4] is described as follows: binders of probe aFGF10 on microarray, primary screen, stem cell growth factor project, biochemical, small-molecule microarray, fluorescence 635/667 (AID 1071).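 Also: score merges 667 nm spot intensity and signal to noise from triplicate slides.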 As to conditions: higher = more signal.
Experiment [5] concerns the target Neurogenic locus notch homolog protein 2 (Homo sapiens) (UniProt Q04721). As to the kind of experiment: Notch2 binders on small-molecule microarrays, primary screen, biochemical, small-molecule microarray, 635 nm fluorescence, stem cell growth factors (AID 1073). As to conditions: Notch2 binding, higher = more signal.
For experiment [6], the target named is Pro-neuregulin-1, membrane-bound isoform (Homo sapiens) (UniProt Q02297). As to the kind of experiment: NRG1 binders on small-molecule microarrays, primary screen, psychiatric disease protein project, biochemical, small-molecule microarray, fluorescence 635/667 (AID 1075).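 Also: score combines 667 nm spot fluorescence with signal to noise.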 Conditions: NRG1 binding, 635 nm fluorescence, higher = more signal.
Pro-neuregulin-1, membrane-bound isoform (Homo sapiens), sequence (Q02297 whole entry, looked up, the tested form may be a part, canonical isoform): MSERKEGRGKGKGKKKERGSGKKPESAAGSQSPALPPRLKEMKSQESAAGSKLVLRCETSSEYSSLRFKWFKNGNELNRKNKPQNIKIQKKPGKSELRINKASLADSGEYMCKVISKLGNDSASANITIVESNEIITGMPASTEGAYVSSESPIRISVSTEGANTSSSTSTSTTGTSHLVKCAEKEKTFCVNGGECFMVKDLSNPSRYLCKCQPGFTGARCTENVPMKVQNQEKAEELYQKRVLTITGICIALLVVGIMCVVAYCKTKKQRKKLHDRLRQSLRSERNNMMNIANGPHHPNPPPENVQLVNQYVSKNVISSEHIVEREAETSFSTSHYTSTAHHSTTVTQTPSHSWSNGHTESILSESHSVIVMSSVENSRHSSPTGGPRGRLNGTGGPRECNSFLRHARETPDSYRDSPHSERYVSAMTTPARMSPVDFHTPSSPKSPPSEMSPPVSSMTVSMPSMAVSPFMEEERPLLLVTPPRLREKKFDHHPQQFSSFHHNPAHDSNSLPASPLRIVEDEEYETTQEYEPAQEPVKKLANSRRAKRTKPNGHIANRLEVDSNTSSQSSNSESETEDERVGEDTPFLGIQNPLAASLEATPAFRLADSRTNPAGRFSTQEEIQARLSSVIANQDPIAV
The test system of experiment [7] is Neuregulin-1 EGF-like domain. As to the kind of experiment: binders of neuregulin-1 EGF-like domain, primary screen, biochemical, small-molecule microarray, 635 nm fluorescence (AID 1081).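 Also: binding of the protein to compounds printed on small-molecule microarray slides.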 Conditions: small-molecule microarray binding, higher = more signal.
The nature of experiment [8]: FRG1 promoter luciferase signal modulators, primary screen, FRG1 inhibition for FSHD, cell-based, C2C12 myotubes, firefly/Renilla luciferase, luminescence (AID 1084). Conditions: higher = more signal, called active from +8 up or from −8 down.
The nature of experiment [9]: binders of probe aFST on microarray, primary screen, stem cell growth factor project, biochemical, small-molecule microarray, fluorescence 635/667 (AID 1086).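 Also: score merges 667 nm fluorescence with signal-to-noise of each printed compound spot.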 As to conditions: higher = more signal.
Experiment [10] is described as follows: binders of probe aHhip on microarray, primary screen, stem cell growth factor project, biochemical, small-molecule microarray, fluorescence 635/667 (AID 1087).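 Also: score merges spot fluorescence at 667nm with spot signal to noise ratio.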 Conditions: higher = more signal.

Our source for the composite z-score and z-score values is PubChem BioAssay.

Each structure is given as a SMILES string. Activity calls are given as the source filed them.

Neurogenic locus notch homolog protein 2 (Homo sapiens), sequence (Q04721 whole entry, looked up, canonical isoform): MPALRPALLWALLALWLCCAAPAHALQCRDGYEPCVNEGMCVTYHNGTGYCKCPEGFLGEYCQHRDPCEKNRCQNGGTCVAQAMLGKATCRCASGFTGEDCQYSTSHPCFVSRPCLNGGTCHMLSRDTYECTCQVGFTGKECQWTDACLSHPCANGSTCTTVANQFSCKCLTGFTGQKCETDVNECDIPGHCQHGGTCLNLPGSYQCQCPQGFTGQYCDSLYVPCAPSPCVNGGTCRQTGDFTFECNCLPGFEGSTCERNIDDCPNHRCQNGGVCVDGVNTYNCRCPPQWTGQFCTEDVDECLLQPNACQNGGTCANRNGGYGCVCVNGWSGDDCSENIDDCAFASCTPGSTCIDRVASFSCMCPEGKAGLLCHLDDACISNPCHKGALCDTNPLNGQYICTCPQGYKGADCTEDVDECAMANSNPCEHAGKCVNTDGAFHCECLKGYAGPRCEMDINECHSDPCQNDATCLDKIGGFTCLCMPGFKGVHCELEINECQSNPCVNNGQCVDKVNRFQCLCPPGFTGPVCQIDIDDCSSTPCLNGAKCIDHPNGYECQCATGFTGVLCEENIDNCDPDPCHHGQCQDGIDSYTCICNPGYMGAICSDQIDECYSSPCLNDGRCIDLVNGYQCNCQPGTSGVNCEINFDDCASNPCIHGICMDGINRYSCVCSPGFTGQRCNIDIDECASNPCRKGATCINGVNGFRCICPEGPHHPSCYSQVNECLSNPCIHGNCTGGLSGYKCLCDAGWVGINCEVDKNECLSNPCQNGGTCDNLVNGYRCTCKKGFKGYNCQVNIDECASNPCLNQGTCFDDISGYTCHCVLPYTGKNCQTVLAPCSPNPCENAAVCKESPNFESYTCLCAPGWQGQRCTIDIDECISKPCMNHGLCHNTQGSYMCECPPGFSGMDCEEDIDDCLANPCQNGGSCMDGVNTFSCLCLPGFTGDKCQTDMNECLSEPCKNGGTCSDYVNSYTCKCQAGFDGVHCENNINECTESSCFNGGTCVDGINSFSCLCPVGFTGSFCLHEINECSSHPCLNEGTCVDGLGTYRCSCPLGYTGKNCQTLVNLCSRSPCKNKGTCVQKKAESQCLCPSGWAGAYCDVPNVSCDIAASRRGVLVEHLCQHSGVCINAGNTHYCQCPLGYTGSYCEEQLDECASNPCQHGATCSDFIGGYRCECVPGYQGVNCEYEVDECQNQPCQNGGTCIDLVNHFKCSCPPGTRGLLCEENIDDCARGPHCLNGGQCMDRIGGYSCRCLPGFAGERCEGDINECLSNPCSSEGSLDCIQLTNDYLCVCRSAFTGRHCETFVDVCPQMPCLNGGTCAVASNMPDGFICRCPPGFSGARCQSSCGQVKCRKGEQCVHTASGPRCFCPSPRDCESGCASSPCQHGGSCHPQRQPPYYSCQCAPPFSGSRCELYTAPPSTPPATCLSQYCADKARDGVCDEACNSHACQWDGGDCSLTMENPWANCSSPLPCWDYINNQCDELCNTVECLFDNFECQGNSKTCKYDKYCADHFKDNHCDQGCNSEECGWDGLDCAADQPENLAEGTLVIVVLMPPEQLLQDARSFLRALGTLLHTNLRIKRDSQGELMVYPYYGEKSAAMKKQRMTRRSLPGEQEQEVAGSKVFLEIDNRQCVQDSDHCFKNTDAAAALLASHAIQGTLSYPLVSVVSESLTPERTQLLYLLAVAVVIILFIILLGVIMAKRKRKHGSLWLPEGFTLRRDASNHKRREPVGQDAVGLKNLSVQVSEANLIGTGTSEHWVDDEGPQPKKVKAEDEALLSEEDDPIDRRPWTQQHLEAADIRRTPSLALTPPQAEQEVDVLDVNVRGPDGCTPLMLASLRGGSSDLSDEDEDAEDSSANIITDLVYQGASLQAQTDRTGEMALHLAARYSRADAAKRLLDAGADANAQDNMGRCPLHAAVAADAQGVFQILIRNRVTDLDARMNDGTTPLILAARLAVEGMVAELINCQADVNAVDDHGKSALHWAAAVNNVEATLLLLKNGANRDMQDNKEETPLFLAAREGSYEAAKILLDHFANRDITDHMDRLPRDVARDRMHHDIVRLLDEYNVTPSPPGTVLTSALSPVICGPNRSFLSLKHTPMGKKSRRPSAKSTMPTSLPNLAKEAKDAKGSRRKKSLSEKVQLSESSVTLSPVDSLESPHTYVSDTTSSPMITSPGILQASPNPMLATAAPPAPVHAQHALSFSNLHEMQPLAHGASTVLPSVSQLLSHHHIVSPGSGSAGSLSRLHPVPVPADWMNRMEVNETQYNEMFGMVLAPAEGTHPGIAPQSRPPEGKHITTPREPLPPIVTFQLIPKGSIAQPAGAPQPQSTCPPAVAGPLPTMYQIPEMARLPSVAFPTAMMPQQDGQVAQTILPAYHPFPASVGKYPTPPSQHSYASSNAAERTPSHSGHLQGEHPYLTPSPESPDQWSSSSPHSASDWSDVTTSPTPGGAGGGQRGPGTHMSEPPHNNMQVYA

`COC(=O)C(CC#Cc1ccc2c(c1)[C@]1(C(=O)N2)[C@H](C(=O)N2CCCCCCC2)[C@H]2C(=O)O[C@H](c3ccccc3)[C@H](c3ccccc3)N2[C@@H]1c1ccc(OCCO)cc1)C(=O)OC`: the composite z-score in experiment [1] is 3.58; in experiment [2], 2.87; in experiment [3], 0.941; in experiment [4], 1.37; in experiment [5], 1.75; in experiment [6] it was 2.94. The results for the composite z-score in experiment [7], in experiment [9] and in experiment [10] were 1.33, 3.35 and 2.77, respectively. Also, the z-score in [8] is 1.91 (inactive).
With `COC(=O)Cn1c(C(=O)N(C)C)cc2c1C[C@H]1CN(C(=O)c3ccccc3)[C@@](Cc3ccccc3)(C(=O)OC)[C@@H]21`, the composite z-score in experiment [1] was -0.215; in experiment [2], -0.365; in experiment [3], -0.0493; in experiment [4], 0.0707; in experiment [5], 1.47; in experiment [6], 1.5. The composite z-score came to 0.641 in [7], 0.0747 in experiment [9] and 0.12 in experiment [10]. Besides, in experiment [8], the z-score is 1.5 (inactive).
As for `COc1ccc(C(=O)Nc2cccc(CN3C(=O)[C@]4(O[C@H](CC(=O)N(CCO)Cc5ccccc5)[C@@H]([Si](C)(C)c5ccc(OC)cc5)[C@@H]4C)c4ccccc43)c2)cc1`, the composite z-score was -0.211 in [1]; 0.333 in experiment [2]; -0.0695 in experiment [3]; 0.792 in [4]; 0.784 in experiment [5]; 0.61 in experiment [6]. Besides, the composite z-score in experiment [7] was 0.958; in experiment [9], -0.16; in experiment [10], 0.2. Further, the z-score in [8] was -1.07 (inactive).
With `CC1C2C(CCCO)=CC(C3C(=O)N(C)C(=O)C23)N1Cc1cccc(OC(F)(F)F)c1` (stereo not given), the composite z-score in experiment [1] is -0.0014; in [2] it was 0.289; in [3] it was 0.0653; in [4] it was 0.647; in [5], 0.929; in experiment [6], 2.04. Also, the composite z-score in experiment [7] was 1.37; in [9], 0.155; in experiment [10] it was 0.289. The z-score in [8] is 0.0511 (inactive).
As for `O=C1OCC=C[C@H]2OC34C=CCN(Cn5nnc6ccccc65)C(=O)[C@H]3N(CCO)C(=O)[C@@H]4[C@@H]12` (stereo not given in full), the composite z-score was 0.645 in experiment [1]; 1.9 in experiment [2]; -0.129 in experiment [3]; -0.749 in experiment [4]; -1.45 in [5]; 0.864 in [6]. In addition, the values for the composite z-score in experiment [7], in [9] and in experiment [10] were 0.579, -0.406 and -0.139, respectively. The z-score in experiment [8] is 0.13 (inactive).
Turning to `Cc1ccc(S(=O)(=O)N2[C@@H](c3ccccc3)C(C(=O)O)=CC[C@H]2c2ccc(F)cc2)cc1`, the composite z-score is -0.191 in experiment [1]; 1.32 in experiment [2]; 0.174 in experiment [3]; 1.41 in experiment [4]; -0.0595 in [5]; -0.0826 in experiment [6]. The composite z-score in experiment [7] is 1.33; in experiment [9], 0.654; in experiment [10], -0.252. The z-score in experiment [8] was -2.75 (inactive).
Regarding `COc1ccc([Si](C)(C)[C@H]2[C@H](CC(=O)N(CCO)Cc3ccccc3)O[C@@]3(C(=O)N(c4ccccc4)c4ccccc43)[C@@H]2C)cc1`, the composite z-score in [1] is -0.249; in experiment [2], -0.182; in experiment [3], -0.0261; in [4], 0.638; in experiment [5], 0.199; in experiment [6], 0.951. Further, the values for the composite z-score in experiment [7], in experiment [9] and in [10] were 0.46, 0.294 and -0.0581, respectively. The z-score in experiment [8] was -1.91 (inactive).
In the case of `COCCCNC(=O)[C@@]1(CCC(=O)OC(C)(C)C)N=C(c2ccc(OCCCO)cc2)O[C@H]1c1ccccc1`, the composite z-score in [1] was 0.593; in experiment [2] it was 0.737; in experiment [3], 0.0584; in experiment [4], 0.186; in experiment [5], 1.23; in experiment [6], 1.64. In addition, the composite z-score in [7] is 1.3; in [9], 1.16; in [10], 0.0424. The z-score in experiment [8] is -1.79 (inactive).
As for `C=CCN1C(=O)[C@@]2(O[C@@H](CCO)[C@H]([Si](C)(C)c3ccc(OC)cc3)[C@H]2C)c2cc(N3CCCCC3=O)ccc21`, the composite z-score in experiment [1] was -0.217; in [2] it was 0.504; in [3] it was -0.0415; in experiment [4], 0.268; in experiment [5] it was 0.704; in experiment [6] it was 1.12. Further, the figures for the composite z-score in experiment [7], in experiment [9] and in experiment [10] were 1.14, 0.2 and 0.0373, respectively. In addition, the z-score in experiment [8] is -1.11 (inactive).
On to `COc1ccc(NN2C(C(O)c3ccccc3)C=CC3C(=O)N(C4CCCCC4)C(=O)C32)cc1` (stereo not given), for which the composite z-score was found to be 0.0373 in experiment [1]; 0.166 in [2]; 0.0402 in experiment [3]; 0.851 in experiment [4]; 1.59 in experiment [5]; 1.39 in [6]. The composite z-score in experiment [7] was determined as 1.3; in experiment [9], 1.5; in [10], 0.224. For the same compound, the z-score in [8] is 1.78 (inactive).
